Common to all, as to conditions: mRNA level, 48 h; actives raise or lower the signal
Read-out in assay [1]: CFLAR gene, CFLAR (gene 8837)
Description: LTEA_HepaRG_CFLAR: Life Technologies and Expression Analysis (LTEA) Assay for CFLAR gene using HepaRG (AID 2283455). In outline: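 Gain- or loss-of-signal changes in CFLAR transcript were fitted bidirectionally relative to 0.5% DMSO. Cells (HepaRG, duplicate wells) were dosed for 48 h across eight half-log concentrations topping at 100 uM; quantitation by TaqMan qRT-PCR.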

Read-out in assay [2]: Forkhead box O1 (FOXO1), FOXO1 (gene 2308)
As to the kind of experiment: LTEA_HepaRG_FOXO1: Life Technologies and Expression Analysis (LTEA) Assay for Forkhead box O1 (FOXO1) using HepaRG (AID 2283456). In a few lines: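 Using one lot of HepaRG hepatic cells kept in 0.5% DMSO, the team applied test chemicals in duplicate, half-log dilutions from 100 uM, for 48 h. Expression, normalised to ACTB/GAPDH/POLR2A, was compared with vehicle in either direction.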

Read-out in assay [3]: growth arrest and DNA damage 45 (GADD45A), GADD45A (gene 1647)
As to the kind of experiment: LTEA_HepaRG_GADD45A: Life Technologies and Expression Analysis (LTEA) Assay for growth arrest and DNA damage 45 (GADD45A) using HepaRG (AID 2283458). In a few lines: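 Transcript induction or loss, quantified by TaqMan qRT-PCR against three housekeeping genes, is the read-out. HepaRG cells received chemicals for 48 h across eight half-log concentrations from 100 uM in 0.5% DMSO; gain and loss fitted relative to DMSO.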

Read-out in assay [4]: Forkhead box O3 (FOXO3), FOXO3 (gene 2309)
Description: LTEA_HepaRG_FOXO3: Life Technologies and Expression Analysis (LTEA) Assay for Forkhead box O3 (FOXO3) using HepaRG (AID 2283459). In a few lines:
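Gene-expression endpoint: FOXO3 transcript level by qRT-PCR in HepaRG cultures treated 48 h with chemicals up to 100 uM (half-log, 0.5% DMSO vehicle).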

Read-out in assay [5]: ABC Transporter (ABCB1), ABCB1 (gene 5243)
As to the kind of experiment: LTEA_HepaRG_ABCB1: Life Technologies and Expression Analysis (LTEA) Assay for ABC Transporter (ABCB1) using HepaRG (AID 2283460). In a few lines:
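Human liver HepaRG line treated 48 h with up to 100 uM compound (eight half-log points, 0.5% DMSO); ABCB1 mRNA change fitted bidirectionally against DMSO controls.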

Read-out in assay [6]: growth arrest and DNA damage 45 (GADD45B), GADD45B (gene 4616)
As to the kind of experiment: LTEA_HepaRG_GADD45B: Life Technologies and Expression Analysis (LTEA) Assay for growth arrest and DNA damage 45 (GADD45B) using HepaRG (AID 2283461). In a few lines: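 Values are bidirectional concentration-response fits against 0.5% DMSO controls. Underlying data: qRT-PCR mRNA levels in human HepaRG liver cells treated 48 h in serum-free induction medium, eight concentrations topping at 100 uM.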

Read-out in assay [7]: ABC Transporter (ABCC3), ABCC3 (gene 8714)
Description: LTEA_HepaRG_ABCC3: Life Technologies and Expression Analysis (LTEA) Assay for ABC Transporter (ABCC3) using HepaRG (AID 2283462). In a few lines: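 Differentiated HepaRG liver cells receive test chemicals at eight concentrations (max 100 uM) for 48 h. Expression of ABCC3 is quantified by qRT-PCR against ACTB, GAPDH and POLR2A, and activity is fitted in both directions against the DMSO control.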

Read-out in assay [8]: ABC Transporter (ABCB11), ABCB11 (gene 8647)
As to the kind of experiment: LTEA_HepaRG_ABCB11: Life Technologies and Expression Analysis (LTEA) Assay for ABC Transporter (ABCB11) using HepaRG (AID 2283463). In a few lines: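 Using HepaRG cultures held in 0.5% DMSO, chemicals were tested at half-log dilutions from 100 uM for 48 h. Induction or suppression of ABCB11 mRNA, normalized to ACTB, GAPDH and POLR2A, was fitted bidirectionally against vehicle.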

Read-out in assay [9]: ABC Transporter (ABCC2), ABCC2 (gene 1244)
As to the kind of experiment: LTEA_HepaRG_ABCC2: Life Technologies and Expression Analysis (LTEA) Assay for ABC Transporter (ABCC2) using HepaRG (AID 2283464). In a few lines:
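Gene expression of ABCC2 was determined by qRT-PCR in HepaRG cells exposed 48 h to chemicals (highest 100 uM, half-log dilutions). Activity was fitted in both directions relative to 0.5% DMSO vehicle.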

Read-out in assay [10]: ATP-citrate lyase (ACLY), ACLY (gene 47)
As to the kind of experiment: LTEA_HepaRG_ACLY: Life Technologies and Expression Analysis (LTEA) Assay for ATP-citrate lyase (ACLY) using HepaRG (AID 2283466). In a few lines:
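ACLY expression changes in human HepaRG liver cells are quantified by qRT-PCR after 48 h exposure to test chemicals (maximum 100 uM, half-log steps). Values are fitted in both directions relative to 0.5% DMSO vehicle.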

Read-out in assay [11]: Peroxisomal acyl-coenzyme A oxidase 1 (ACOX1) gene, ACOX1 (gene 51)
As to the kind of experiment: LTEA_HepaRG_ACOX1: Life Technologies and Expression Analysis (LTEA) Assay for Peroxisomal acyl-coenzyme A oxidase 1 (ACOX1) gene using HepaRG (AID 2283467). In a few lines:
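Human HepaRG hepatic cultures, 48 h treatment with test chemicals up to 100 uM. ACOX1 expression read by qRT-PCR relative to 0.5% DMSO vehicle.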

Read-out in assay [12]: Alkaline Phosphatase, Placental (ALPP) gene, ALPP (gene 250)
Description: LTEA_HepaRG_ALPP: Life Technologies and Expression Analysis (LTEA) Assay for Alkaline Phosphatase, Placental (ALPP) gene using HepaRG (AID 2283468).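 For AC50: ALPP transcript by TaqMan qRT-PCR normalized to ACTB GAPDH and POLR2A.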 In outline:
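Expression of ALPP was quantified by qRT-PCR against three housekeeping genes in human HepaRG cultures treated for 48 h with an eight-point concentration series up to 100 uM. Activity in either direction was fitted relative to 0.5% DMSO.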

Read-out in assay [13]: Bcl-2 (BAD) gene, BAD (gene 572)
As to the kind of experiment: LTEA_HepaRG_BAD: Life Technologies and Expression Analysis (LTEA) Assay for Bcl-2 (BAD) gene using HepaRG (AID 2283469). In a few lines:
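Activity values reflect up- or down-regulation of BAD mRNA in human HepaRG hepatic cells treated 48 h in serum-free medium, with eight-point half-log dosing capped at 100 uM and 0.5% DMSO vehicle.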

Read-out in assay [14]: Bcl-2 (BAX) gene, BAX (gene 581)
As to the kind of experiment: LTEA_HepaRG_BAX: Life Technologies and Expression Analysis (LTEA) Assay for Bcl-2 (BAX) gene using HepaRG (AID 2283470). In a few lines:
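Cells were thawed, plated for 48 h, moved to serum-free induction medium and dosed for 48 h (highest concentration 100 uM, half-log steps, 0.5% DMSO). Total RNA was then analysed for BAX expression by qRT-PCR.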

Read-out in assay [15]: Alpha-fetoprotein (AFP) gene, AFP (gene 174)
As to the kind of experiment: LTEA_HepaRG_AFP: Life Technologies and Expression Analysis (LTEA) Assay for Alpha-fetoprotein (AFP) gene using HepaRG (AID 2283472).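 For AC50: AFP transcript by TaqMan qRT-PCR normalized to ACTB GAPDH and POLR2A.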 In outline: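 Chemicals were tested on differentiated HepaRG cells for 48 hours at eight concentrations up to 100 uM, with 0.5% DMSO as vehicle. AFP expression was then quantified by qRT-PCR and analyzed for gain or loss relative to DMSO.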

Read-out in the next assay: BCL2L11 (gene 10018)
Description: LTEA_HepaRG_BCL2L11: Life Technologies and Expression Analysis (LTEA) Assay for Bcl-2 (BCL2L11) gene using HepaRG (AID 2283473). In outline: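 Cells were plated, cultured 48 h, switched to serum-free induction medium, then dosed in duplicate for 48 h at eight half-log concentrations up to 100 uM. Lysates underwent RNA isolation and TaqMan qRT-PCR; gain or loss versus DMSO was fitted.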

Read-out in assay [16]: Apolipoprotein A-V (APOA5) gene, APOA5 (gene 116519)
As to the kind of experiment: LTEA_HepaRG_APOA5: Life Technologies and Expression Analysis (LTEA) Assay for Apolipoprotein A-V (APOA5) gene using HepaRG (AID 2283474). In a few lines:
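Human liver HepaRG cells are treated 48 h with test chemicals (100 uM top, half-log dilutions, 0.5% DMSO). APOA5 mRNA induction or loss is measured by qRT-PCR relative to vehicle.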

Read-out in assay [17]: adenosine kinase (ADK) gene, ADK (gene 132)
Description: LTEA_HepaRG_ADK: Life Technologies and Expression Analysis (LTEA) Assay for adenosine kinase (ADK) gene using HepaRG (AID 2283471). In a few lines: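 HepaRG (human liver), 48 h chemical exposure, 8-pt half-log series, top 100 uM, 0.5% DMSO vehicle. Readout: ADK mRNA by qRT-PCR vs housekeeping genes; bidirectional curve fit relative to DMSO baseline.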

Active and inactive are the calls of the source. Rule for the calls: active = hit-call score of the fitted dose curve at least 0.9, where 1 is the maximum; inactive = score below 0.9.

As to `CC(O)CC(C)(C)O` (stereo unspecified), the outcome in assay [1], in [2], in [3], in assay [4], in assay [5] and in [6] was inactive. Also, the outcome in assay [7], in assay [8], in assay [9], in [10], in assay [11] and in assay [12] was inactive. For the same compound, the compound was classed as inactive (in assay [13]; in assay [14]; in assay [15]; with BCL2L11 (gene 10018); in assay [16]).
Usually AC50 stands for the concentration at which the activity in the assay is half-maximal. Turning to `CCN(Cc1cccnc1)C(=O)c1cccc(Cl)c1[C@]1(C)C(=O)N(Cc2ccc(OC)cc2OC)c2ccc(Cl)cc21`, the result in [1], in [2], in assay [5], in assay [6], in [7] and in assay [9] was inactive. For the same compound, the compound was classed as inactive (in [13]; with BCL2L11 (gene 10018)). Besides, the AC50 in assay [3] was 18.1 µM (active); in assay [4], 8.39 µM (active); in assay [8], 23.6 µM (active); in assay [10], 16.9 µM (active); in assay [11], 18.2 µM (active); in assay [12], 10.1 µM (active). Further, the results for the concentration at half-maximal activity (AC50) in assay [14], in assay [15] and in assay [16] were 24.7 µM (active), 19.4 µM (active) and 11.4 µM (active), respectively.
In the case of `Cc1cn([C@H]2C[C@H](N=[N+]=[N-])[C@@H](CO)O2)c(=O)[nH]c1=O`, the outcome in assay [1], in assay [2], in assay [3], in [4], in [5] and in [6] was inactive. Further, the compound was classed as inactive in assay [7], in assay [8], in assay [9], in assay [10], in [11] and in assay [12]. In addition, the result (in assay [13]; in [14]; in assay [17]; in assay [15]; with BCL2L11 (gene 10018); in [16]) was inactive.
With `CC[C@H](NC(=O)c1cc(F)ccc1NS(=O)(=O)c1cccc2cccnc12)c1ccccc1`, the compound was classed as inactive in [1], in assay [2], in assay [3], in [4], in assay [6] and in assay [7]. For the same compound, the compound was classed as inactive (in [10]; in [12]; in assay [13]; in [17]; with BCL2L11 (gene 10018)). Besides, the concentration at half-maximal activity (AC50) was 1.34 µM (active) in [5]; 47.8 µM (active) in assay [8]; 11.7 µM (active) in assay [9]; 71.3 µM (active) in [11]; 9.47 µM (active) in assay [14]; 32.1 µM (active) in [15]. The AC50 in [16] is 60.5 µM (active).
On to `CC(C)(c1cc(Br)c(O)c(Br)c1)c1cc(Br)c(O)c(Br)c1`, for which the half-maximal activity concentration (AC50) in [1] is 71.8 µM (active); in [4], 89.2 µM (active); in [6], 74.5 µM (active); in assay [8] it was 9.94 µM (active); in assay [11] it was 89.1 µM (active); in [14], 22.6 µM (active). For the same compound, the AC50 in assay [17] is 92.5 µM (active). Also, the outcome in [2], in [3], in [5], in [7], in assay [9] and in assay [10] was inactive. The result (in assay [12]; in [13]; in assay [15]; with BCL2L11 (gene 10018); in assay [16]) was inactive.
In the case of `Cc1ccc2oc(CN(Cc3ccccc3)C(=O)Nc3c(F)cc(F)cc3F)c(-c3ccc(Cl)cc3)c2c1`, the call in assay [1], in assay [2], in [4], in [6], in [7] and in assay [8] was inactive. Also, the result in assay [10], in assay [11], in assay [12], in [13], in [14] and in assay [17] was inactive. In addition, in the assay with BCL2L11 (gene 10018), the result was inactive. The AC50 in [3] is 8.78 µM (active); in assay [5] it was 19.7 µM (active); in [9], 13.7 µM (active); in assay [15], 32 µM (active); in assay [16] it was 44.2 µM (active).

Values taken from PubChem BioAssay (EPA / NIEHS).
